The source made the active and inactive calls. Calls follow the shape of the full dose curve.

The nature of this test: Immunofluorescence assay for KAP-1 phosphorylation on Ser824 for Identifying a Potential Treatment of Ataxia-Telangiectasia: SAR for Probe. To be noted: F2112 A-T fibroblasts, pKAP-1 S824 immunofluorescence. From the text:
NIH Chemical Genomics Center [NCGC] NIH Molecular Libraries Probe Centers Network [MLPCN] MLPCN Grant: MH089030-01 Assay Submitter (PI): Wei Zheng and Yosef Shiloh Ataxia-telangiectasia (A-T) is a devastating and progressive disease for which, there is no cure. Although A-T is a multisystem disease, it is stereotyped characterized by its neurological symptoms such as truncal ataxia, due to cerebellar cortical degeneration of the Purkinje and granule cells. Other symptoms of A-T are telangiectasias (dilated blood vessels), primary immunodeficiency, marked sensitivity to ionizing radiation (IR), chromosomal instability and predisposition to cancer. The underlying genetic cause of A-T is null mutations in the ATM (A-T mutated) gene. ATM is a nuclear serine/threonine kinase that functions as a master regulator of the cellular responses to double strand breaks (DSBs) in the DNA. Upon activation by DSBs, ATM phosphorylates a plethora of downstream targets, including KAP-1 on […]. KAP-1 phosphorylation occurs shortly in response to DSBs and mediates global chromatin relaxation, which facilitates DSB repair. To screen for small molecules that will compensate for the loss of ATM in cells derived from A-T patients, we monitored KAP-1 phosphorylation as a readout for ATM-like activity using an AlphaLISA assay.
qHTS Assay Protocol: 1. […] Plates are the read on InCell.
For the compound `CC(=O)c1c(O)c(C)c(O)c(Cc2c(O)c3c(c(C(=O)/C=C/c4ccccc4)c2O)OC(C)(C)C=C3)c1O`, the Potency is 10 µM (active).

For the origin of these results see PubChem BioAssay AID504366 (National Center for Advancing Translational Sciences (NCATS), 2011).
